CaV13 ICDI inh: Disruptors of the CACNA1D IQ motif to Ca2+-dependent inactivation inhibitor domain association, primary screening, Förster resonance energy transfer in intact living … | HEK cells, CFP/YFP FRET ICDI-IQ, plate reader, 10 min; percent FRET-ratio fall versus neutral wells | inhibition, % at 12.3 µM | 0.098% of 340,000 active | AID 743397;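 active = mean replicate inhibition of at least 30% and at least 1% of replicates passing that level; inconclusive = only one of the two criteria is met; inactive = neither criterion is met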;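 note: 0% = median of the neutral control wells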
DENV2 CPE: protects cells from dengue virus 2 cytopathic effect; DENV2-infected cells, cytopathic effect rescue, plate reader; CPE inhibition, % at 9.99 µM; 1.7% of 350,000 active; AID 651640; in the data active = CPE inhibition above about 20%, passing the limit was not always enough; inconclusive = no clear call, values can overlap the other calls; tested in BHK-21 cells;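 note: 0% = median of neutral control wells and 100% = median of positive control wells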
INS-1E GSIS act: GLuc luminescence reporter in INS-1E cells, primary screen for activators of glucose-dependent secretion of insulin; INS-1E GLuc reporter insulin secretion, 2-3 h; activation, % at 16.6 µM; 0.61% of 370,000 active;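 active = lowest replicate activation of at least 40%, so every replicate reaches that level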;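 note: 0% = median of neutral control wells and 100% = median of IBMX positive control wells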
Ecoli rRNA inh: inhibits bacterial ribosomal RNA function over humanized ribosomes; E. coli WT GFP vs humanized-ribosome RFP mutants, fluorescence, 24 h; active compounds read low; DMSO median 0, no signal -100; GFP signal change (wild-type ribosome), % (no concentration beside the values); 1.6% of 350,000 active; AID 720706;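 active = significant combined selectivity score with lowered wild-type GFP, culture density cut under 30%, mutant RFP and density less affected; inactive = any of these conditions unmet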
PGC1a acetyl inh: lowers PGC1a acetylation signal in U2OS cells; inhibition, % at 15.6 µM; 0.17% of 350,000 active; AlphaScreen anti-acetyl-lysine; with virally co-expressed GCN5 acetyltransferase;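 active = every replicate shows inhibition of at least 40%; inconclusive = mean inhibition at least 40% but some replicate below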;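 note: 0% = neutral control wells and 100% = positive control wells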
ERAP1 inh: ERAP1 (human) enzyme inhibition; recombinant ERAP1, Leu-AMC fluorescence, 60 min; inhibition, % at 10.7 µM; 0.15% of 340,000 active; Q9NZ08;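 active = mean replicate inhibition of at least 30%, or all replicates individually reaching that 30% level; inactive = mean below 30% and not every replicate reaching it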;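 note: 0% = neutral control wells and 100% = L-leucinethiol positive control wells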
Active calls of the source: *. An excerpt weighted towards active compounds, which were near 3.2% of everything screened.

How did C[C@@H]1CCCCO[C@@H](CN(C)C(=O)Nc2cccc3ccccc23)[C@H](C)CN([C@@H](C)CO)C(=O)c2cc(NS(C)(=O)=O)ccc2O1 do in these assays?
DENV2 CPE: 14; INS-1E GSIS act: -3; Ecoli rRNA inh: -1; PGC1a acetyl inh: 8; ERAP1 inh: -3

How did N#C[C@@H]1[C@H](c2ccc(C#Cc3ccccc3F)cc2)[C@@H](CO)N1C(=O)C1CC1 do in these assays?
DENV2 CPE: 82*; INS-1E GSIS act: -5; Ecoli rRNA inh: -53; PGC1a acetyl inh: -10; ERAP1 inh: -5

What do the screens show for `CCOc1ccccc1N(CC(=O)Nc1ccc(OC)cc1)S(=O)(=O)c1ccccc1`?
CaV13 ICDI inh: -2; DENV2 CPE: 28*; INS-1E GSIS act: -9; Ecoli rRNA inh: -5; PGC1a acetyl inh: 0; ERAP1 inh: 5

Results for CCCO/N=C1/C(=O)N(c2ccccc2)c2ccccc21 ?
CaV13 ICDI inh: 4; DENV2 CPE: -1; INS-1E GSIS act: -9; Ecoli rRNA inh: -38*; ERAP1 inh: -3

What do the screens show for `C[C@@H]1CC(=O)[C@H]2CC(CO)=CCC[C@@H]2[C@@]1(C)CC/C(=C/CO)CO`?
PGC1a acetyl inh: -8

How did Cc1cccc(S(=O)(=O)N2C[C@@H](O)COC[C@H]3O[C@@H](CC(=O)N4CCN(C)CC4)CC[C@@H]32)c1 do in these assays?
DENV2 CPE: -1; INS-1E GSIS act: 8; Ecoli rRNA inh: 3; PGC1a acetyl inh: 3; ERAP1 inh: 1

How did CCCNC(=O)Nc1ccc2c(c1)C(=O)N(C)C[C@H](OC)[C@@H](C)CN(Cc1ccc(-c3ccccn3)cc1)[C@H](C)CO2 do in these assays?
DENV2 CPE: -1; INS-1E GSIS act: -39; Ecoli rRNA inh: -4; PGC1a acetyl inh: 12; ERAP1 inh: 0

Results for O=C(C[C@H]1C[C@@H]2c3cc(NC(=O)NC4CCCCC4)ccc3O[C@@H]2[C@@H](CO)O1)NCCc1ccccc1 ?
DENV2 CPE: 37*; INS-1E GSIS act: 9; Ecoli rRNA inh: 3; PGC1a acetyl inh: -9; ERAP1 inh: -5

Results for O=C(NCc1cccnc1)c1ccc(COc2ccccc2Br)o1 ?
CaV13 ICDI inh: -9; DENV2 CPE: 1; INS-1E GSIS act: -2; Ecoli rRNA inh: -24*; PGC1a acetyl inh: -27; ERAP1 inh: 5

What do the screens show for `O=C(c1cccc(F)c1)N1CC2(C1)[C@H](c1ccccc1)[C@@H](CO)N2C(=O)C1CC1`?
DENV2 CPE: 19; INS-1E GSIS act: 0; Ecoli rRNA inh: -3; PGC1a acetyl inh: 8; ERAP1 inh: 1

What do the screens show for `CO[C@@H]1CN(C)C(=O)c2ccc(NC(=O)c3ccccc3)cc2OC[C@@H](C)N(C(=O)C2CC2)C[C@H]1C`?
DENV2 CPE: 26*; INS-1E GSIS act: 9; Ecoli rRNA inh: -1; PGC1a acetyl inh: -13; ERAP1 inh: -1

Results for CNC[C@H]1Oc2ccc(NC(=O)Nc3ccc4c(c3)OCO4)cc2CC(=O)N([C@H](C)CO)C[C@@H]1C ?
DENV2 CPE: 16; INS-1E GSIS act: 7; Ecoli rRNA inh: 1; PGC1a acetyl inh: 2; ERAP1 inh: 2

How did CN(c1ccc(F)cc1)S(=O)(=O)c1ccc(Cl)c(C(=O)NCC2CCCO2)c1 (stereo not drawn) do in these assays?
CaV13 ICDI inh: -7; DENV2 CPE: 8; INS-1E GSIS act: 43*; Ecoli rRNA inh: 1; PGC1a acetyl inh: -5; ERAP1 inh: -2

Results for C[C@@H]1CCCCO[C@@H](CN(C)C(=O)NC2CCCCC2)[C@@H](C)CN([C@@H](C)CO)C(=O)c2cc(NC(=O)Nc3ccccc3)ccc2O1 ?
DENV2 CPE: 45*; INS-1E GSIS act: 3; Ecoli rRNA inh: 0; PGC1a acetyl inh: -3; ERAP1 inh: -2

Results for CC1(C(=O)NCc2ccccc2)CN(S(C)(=O)=O)CC(=O)N1CCc1ccccc1F (stereo not drawn) ?
CaV13 ICDI inh: -11; DENV2 CPE: 74*; INS-1E GSIS act: -10; Ecoli rRNA inh: 0; ERAP1 inh: -3

How did C[C@@H]1CN([C@H](C)CO)C(=O)c2cc(C#CC(C)(C)O)cnc2O[C@@H]1CN(C)C(=O)CN(C)C do in these assays?
DENV2 CPE: 8; INS-1E GSIS act: 22; Ecoli rRNA inh: -1; PGC1a acetyl inh: -2; ERAP1 inh: 0

How did COc1ccc2c3c(n(C)c2c1)[C@@H](CO)NCC31CCN(C(=O)c2ccccc2)CC1 do in these assays?
DENV2 CPE: 5; INS-1E GSIS act: -6; Ecoli rRNA inh: 5; PGC1a acetyl inh: 4

What do the screens show for `O=C(NCc1ccco1)C1CCN(C(=O)c2cc3sccc3n2Cc2ccc(F)cc2)CC1`?
CaV13 ICDI inh: -7; DENV2 CPE: 8; Ecoli rRNA inh: -29*; PGC1a acetyl inh: 3; ERAP1 inh: -1

Bioassay records as filed in PubChem BioAssay.
